# The sample as a whole holds a higher share of hits than the screen did.
# GALR2 antag – GALR2 (human) receptor antagonism; GALR2-expressing cells, antagonist mode; inhibition, % at 4 µM; actives 0.39% (n = 140,000); AID 828; in the data active = inhibition above about 27%;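 note: cells stimulated with galanin 1-16 at roughly its EC80; 0% = agonist challenge control and 100% = basal control without agonist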
# PostGolgi yeast – growth inhibition of a yeast mutant, post-Golgi transport screen; post-Golgi transport phenotypic cell assay; AID 739; actives 0.9% (n = 98,000); inhibition, % at 10 µM;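 note: yeast cells grown in 1536-well plates; yeast grown about 18 h at 30C before absorbance read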
# GALR2 ag – activates the human galanin receptor 2; GALR2-expressing cells, agonist activation read-out; activation, % (no concentration beside the values); actives 0.48% (n = 140,000); AID 803; in the data active = activation above about 5%, passing the limit was not always enough;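 note: 0% = vehicle buffer wells and 100% = reference agonist at full effect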
# S1P2 antag – antagonists of human S1P2 receptor. O95136. inhibition, % at 5 µM. actives 0.21% (n = 97,000). cell-based S1P2 antagonist assay, inhibition at 5 uM; in the data active = inhibition above about 45%;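 note: CRE beta-lactamase reporter cells expressing human S1P2 stimulated with S1P; 0% = agonist at EC80 alone and 100% = agonist plus reference antagonist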
# Target sequence (O95136 whole entry, looked up): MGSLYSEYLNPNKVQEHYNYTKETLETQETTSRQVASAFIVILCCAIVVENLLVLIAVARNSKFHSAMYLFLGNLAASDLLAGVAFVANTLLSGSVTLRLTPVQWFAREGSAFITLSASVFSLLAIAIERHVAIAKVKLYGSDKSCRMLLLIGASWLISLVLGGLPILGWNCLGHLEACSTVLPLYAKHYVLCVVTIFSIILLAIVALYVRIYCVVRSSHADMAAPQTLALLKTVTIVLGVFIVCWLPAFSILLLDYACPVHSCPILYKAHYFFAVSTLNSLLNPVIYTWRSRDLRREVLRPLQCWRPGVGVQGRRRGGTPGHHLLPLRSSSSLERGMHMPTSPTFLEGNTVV
# PostGolgi ctrl – yeast control strain growth, post-Golgi counter-screen; efflux-deficient yeast background strain, growth absorbance A615, 16 h; inhibition, % at 10 µM; actives 5% (n = 98,000)
# S1P2 agonist – agonists of human S1P2 receptor; activation, % at 4.5 µM; actives 0.46% (n = 97,000); AID 729; S1P2-expressing cell line, agonist reporter read-out; in the data active = activation above about 16%;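 note: 0% = vehicle low control and 100% = maximal reference agonist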
# The depositor's hits bear a star; . = not tested or not shown. Cut-off read from the data, not from the text of the source, unless noted: active = inhibition above about 30%; inactive = the rest.
SMILES,GALR2 antag,PostGolgi yeast,GALR2 ag,S1P2 antag,PostGolgi ctrl,S1P2 agonist
Cc1ccc(NC(=O)CS(=O)CC(=O)NC(C)CCc2ccco2)cc1Cl (configuration not stated),-12,8,-2,16,47*,-4
c1ccc(OCc2nn3c(Cn4cnc5ccccc54)nnc3s2)cc1,-7,-5,-2,1,42*,-10
O=C(c1ccco1)N1CCN(C(=O)c2cc(-c3ccccc3)nc3ccccc23)CC1,8,-3,-3,28,31*,-5
COc1nc(N=C(N)N)nc2ccc(C)cc12,-31,.,-2,.,.,.
O=C(c1ccc(Cl)cc1)c1oc2ccccc2c1CS(=O)c1ccccc1 (configuration not stated),17,-4,0,-8,49*,-5
O=C(Nc1ccc(SC(F)F)cc1)c1ccc2nccnc2c1,1,-2,-1,17,31*,-2
COC(=O)c1sc(N)c(C(=O)OC)c1COC(=O)CNS(=O)(=O)c1ccc(C)c(C)c1,10,.,0,.,.,.
COc1cccc(OCc2cc(/C=N/NC(=O)c3ccn[nH]3)ccc2OC)c1,-2,-1,1,-16,33*,-3
Cc1ccc(S(=O)(=O)Nc2nc3ccccc3s2)cc1,-2,0,-2,-28,32*,-2
Cc1ccccc1OCC(=O)N/N=C/c1ccc2c(c1)OCCO2,-4,.,0,.,.,.
Cc1nc2c(C(=O)NCc3ccco3)cnn2c(C)c1Cc1ccc(F)cc1Cl,1,3,-1,12,18,-2
CN1C(=O)/C(=C/c2cn(CC(=O)N3CCCCC3)c3ccccc23)c2ccccc21,1,0,-1,-20,52*,-5
Cc1ccc(-c2[nH]c3ccccc3c2C(C[N+](=O)[O-])c2ccco2)cc1 (configuration not stated),11,3,-1,-2,30*,-3
CC(C)CCNC(=O)C12CN(Cc3ccccc3)CC1C(c1ccc([N+](=O)[O-])cc1)=NO2 (configuration not stated),-18,-1,0,-10,17,-8
Cc1nnc(SC(=O)N2c3ccccc3Sc3ccccc32)s1,14,13,-1,.,75*,.
CNC(=S)N1N=C(c2ccc(Br)cc2)CC1c1ccc(Br)cc1 (configuration not stated),1,-11,-2,-6,33*,-1
CC(=O)n1cc(C2C(=O)CCCC2=O)c2ccccc21,8,6,-2,2,3,-8
Cc1nc2cc(NCc3nc4ccccc4n3Cc3ccccc3)ccc2n1C,-1,18,0,9,7,-11
CCOC(=O)c1nnc(-c2ccccc2)nc1Oc1ccccc1Cl,7,10,-1,-15,31*,-3
Cc1ccc(-n2nnnc2CSc2nnc(-c3ccc(O)cc3)o2)cc1,8,.,-1,.,.,.
O=C(NNS(=O)(=O)c1ccc2ccccc2c1)NC1CCCCC1,-8,.,-1,.,.,.
CN(CC(=O)N1CCN(c2cccc(Cl)c2)CC1)S(=O)(=O)c1cnc[nH]1,-2,.,-1,.,.,.
COc1ccc(S(=O)(=O)Nc2ccc(S(=O)(=O)N3CCOCC3)cc2)cc1C,-12,-3,0,-3,36*,-3
Cc1ccc(Nc2cc(C)nn2-c2nc(C)cc(=O)[nH]2)cc1,-6,94*,-3,15,100*,-7
CC(=O)O/N=C(/c1nonc1N)N1CCN(c2ccc([N+](=O)[O-])cc2Cl)CC1,6,.,-2,.,.,.
SMILES,GALR2 antag,PostGolgi yeast,GALR2 ag,S1P2 antag,PostGolgi ctrl,S1P2 agonist
Cc1ccc(NC(=O)C2(NC(=O)c3ccccn3)CCCCC2)cc1Br,-2,.,1,.,.,.
CCOC(=O)C1C(=O)CC(C)(O)C(C(=O)OCC)C1c1ccc(OC)cc1 (configuration not stated),-14,9,1,-22,5,0
N#Cc1nc(COc2ccc(Cl)cc2)oc1N1CCCCCC1,-1,-2,-1,20,45*,-4
Cc1c(C(=O)Nc2ccccc2)sc2nc[nH]c(=O)c12,6,.,-1,.,.,.
CCCCCn1c(SCCCC)nc2c1c(=O)[nH]c(=O)n2C,-3,-8,0,-2,33*,0
O=C1SC(SC(=Nc2ccccc2)Nc2ccccc2)C(=O)N1c1ccccc1 (configuration not stated),6,.,-2,.,.,.
COC(=O)c1cccc(NC(=O)C2COc3ccccc3O2)c1 (configuration not stated),0,6,-1,-15,39*,-2
O=C(Nc1ccc(F)cc1F)NC1CC(=O)N(Cc2ccccc2)C1 (configuration not stated),18,4,-1,.,5,.
Cc1nc(-c2cccc(S(=O)(=O)N3CCC(C)CC3)c2)cs1,-9,-7,-2,22,38*,-8
Cc1cc(C(=O)Oc2cccnc2)ccc1[N+](=O)[O-],6,.,-2,.,.,.
Cc1ccc(C(=O)N/C(=C/C=C\c2ccccc2)C(=O)NCc2ccco2)cc1,0,.,-1,.,.,.
COc1cccc(-c2cn3nc(C)c(C)nc3n2)c1,-16,4,0,2,19,2
Cc1cc(C(C)(C)C)ccc1OCCN1CCCC1,-15,67*,0,-13,29,-1
O=C(C=C1SCCS1)/C=C/c1ccco1,-1,-5,-2,12,32*,-5
Cc1nn(C)cc1/C=C1\SC(=S)NC1=O,-24,-2,-1,-14,-1,3
CN(C1CCCCC1)S(=O)(=O)c1ccc(NC(=O)C2CCCCC2C(=O)O)cc1 (configuration not stated),-4,-6,0,-8,33*,-4
O=C(NCC1OCCc2ccccc21)c1ccc(NC(=O)c2cccc(Br)c2)cc1 (configuration not stated),4,.,-2,.,.,.
S=C(N/N=C/c1ccccc1)N1CCOCC1,8,.,-1,.,.,.
CC1CCN(CCOc2cc(Cl)ccc2Cl)CC1,4,49*,-4,7,23,-6
O=C(Nc1ccc(Cl)c(Cl)c1)C1=Cc2ccccc2OC1,5,9,-3,-9,42*,-6
CCC(C)N1C(=O)c2ccccc2C1C(=O)NC1CCCCCC1 (configuration not stated),2,-7,1,4,31*,-2
O=C(Cc1ccccc1)NC(=S)Nc1cccc(C(F)(F)F)c1,-14,-1,1,8,10,-2
O=c1cc(O)c2sc3nc(-c4ccccc4)cc(C(F)(F)F)c3c2[nH]1,2,.,1,.,.,.
CCOC(=O)c1ccc(N=c2sc(C(=O)OC)cc(=O)n2Cc2ccc3c(c2)OCO3)cc1,9,-9,-2,18,11,-3
O=C(CCc1ccc(S(=O)(=O)N2CCOCC2)cc1)Nc1cc(Cl)ccc1N1CCOCC1,-3,1,-1,-6,34*,-5
COC(=O)c1ccc(C(c2c(N)n(CC(C)C)c(=O)[nH]c2=O)N2CCN(c3ccccc3)CC2)cc1 (configuration not stated),-16,-17,-1,2,35*,-2

# High-throughput results as filed in PubChem.
